Measured values published in ChEMBL document CHEMBL3988442, “University of Dundee, Small-Polar-MMV Screening Library” (2021).

How the values were obtained:
[1] = target: T1, Aspartate--tRNA(Asp/Asn) ligase (Mycobacterium tuberculosis (strain ATCC 25618 / H37Rv)) (UniProt P9WFW3); test: Assay for Asp RNA synthetase-1 from Mycobacterium tuberculosis; type: functional; set-up: scale not given: direction of the effect not stated beside the values; conditions: 30 µM; further: in the data most compounds retested in dose-response had high values
T1 sequence (whole entry): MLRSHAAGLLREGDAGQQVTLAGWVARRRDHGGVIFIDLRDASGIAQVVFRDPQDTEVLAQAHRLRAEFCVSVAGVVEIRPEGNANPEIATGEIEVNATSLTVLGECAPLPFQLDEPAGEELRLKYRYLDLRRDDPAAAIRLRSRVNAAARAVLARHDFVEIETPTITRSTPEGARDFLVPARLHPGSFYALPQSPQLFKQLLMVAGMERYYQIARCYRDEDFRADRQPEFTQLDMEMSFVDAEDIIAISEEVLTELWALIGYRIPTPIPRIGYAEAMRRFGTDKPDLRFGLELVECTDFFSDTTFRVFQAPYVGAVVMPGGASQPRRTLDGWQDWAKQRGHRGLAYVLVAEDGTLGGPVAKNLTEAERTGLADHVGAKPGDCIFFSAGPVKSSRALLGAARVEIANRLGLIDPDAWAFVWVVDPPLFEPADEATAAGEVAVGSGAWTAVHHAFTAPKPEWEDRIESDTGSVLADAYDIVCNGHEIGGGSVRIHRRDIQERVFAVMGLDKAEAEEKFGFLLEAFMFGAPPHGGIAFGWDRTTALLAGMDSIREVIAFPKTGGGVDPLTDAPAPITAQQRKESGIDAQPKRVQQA

[2] = target: Shiga toxin 2 (Escherichia coli O157:H7) (UniProt P09385+P09386); test: E. coli 0.157:H7 Shiga Toxin SOP - stx2 screening assay; type: functional; set-up: scale not given: direction of the effect not stated beside the values; conditions: 30 µM

Compound	Percent Effect [1] [%]	Percent Effect [2] [%]
O=C(Cc1ccccc1F)N1CCN(C(=O)c2ccoc2)CC1	5.87	-6.64
Cn1cc(-c2cnc(N3CCOCC3)nc2)cc1C(=O)NCCO	8.57	-9.13
NC[C@H]1CC[C@H](C(NC(=O)c2ccccn2)c2ccccn2)CC1 (stereo partly drawn)	1.43	17
Cc1nc(C2CCCN(C(=O)c3ccc(OCC4CC4)cc3)C2)no1 (stereo not drawn)	-8.26	-5.46
CN1CCCC1c1cccc(Cc2ccccc2F)n1 (stereo not drawn)	-0.581	1.7
O=C(Nc1nccs1)NC1CCN(Cc2ccccc2)C1 (stereo not drawn)	-1.92	-17.1
CCc1nc(C2CCCN2C(=O)CCCn2cccn2)no1 (stereo not drawn)	-0.232	-5.5
CCn1nc2c(cc1=O)CN(Cc1nc(CCOC)no1)CC2	2.21	-7.6
CN1CCN(C(=O)c2cnc3c(cnn3C3CCCC3)c2)CC1	-4	-2.45
CN(C)C(=O)c1ccc(CNC(=O)NCCN(C)C2CCCC2)cc1	1.57	14.3
Cc1ccc(N2CCCN(C(=O)C(C(C)C)n3cncn3)CC2)nn1 (stereo not drawn)	-4.34	-13.6
CC(C)C(=O)N1CCCC(c2cc(C(F)F)n3ncnc3n2)C1 (stereo not drawn)	1.92	-11.7
Cc1nc(C)c2c(n1)CCN(C(=O)CC1CC1)CC2	-2.64	-5.99
Cc1nc(C)n(CC2CN(c3ncccn3)Cc3nccn3C2)n1 (stereo not drawn)	-0.127	11.6
O=C(c1cc2c(s1)CCC2)N1CCCCC1Cn1cccn1 (stereo not drawn)	1.25	11.1
Cc1ccc(C(=O)N2CCc3c(CNS(C)(=O)=O)cncc3C2)o1	9.11	-21
O=C(Nc1nccs1)N(CCO)Cc1ccsc1	-2.48	-3.95
Cc1cnc(C(=O)N2C[C@@H]3CN(CC4CCCC4)CCO[C@@H]3C2)cn1	-4.04	-21.5
COCCC(=O)N1CCC2(CN(Cc3ccc(OC)c(F)c3)C2)C1	-0.524	-4.43
O=S(=O)(NCCN1CCCCC1Cn1cncn1)c1ccccc1 (stereo not drawn)	1.46	5.96
COc1ccc(OC)c(-c2nc(CN(C)Cc3nncn3C)c(C)o2)c1	5.61	-20.1
Cc1ccc(NC(=O)NC(C)C(=O)N2CCS(=O)(=O)CC2)cc1 (stereo not drawn)	1.19	12.8
CC(C)CCC(=O)NC(C)c1nnc2n1CCCCC2 (stereo not drawn)	1.76	-17.4
Cn1cnnc1C1CCCN(C(=O)c2n[nH]c3ccccc23)C1 (stereo not drawn)	-3.14	-4.11
Fc1ccccc1-c1noc2c1CN(CC1CC1)CC2	-1.29	-8.88
O=C(c1ccc(F)c(F)c1)N1CCCC(Nc2ccc(F)cc2)C1 (stereo not drawn)	0.212	11.2
Cc1cccc(C2(NC(=O)CCN3C(=O)CCC3=O)CCCC2)c1	-6.14	10.2
CCc1ncc2c(n1)CN(Cc1nnc(C)o1)CC2	-4.37	-16.2
Cc1cc(=O)[nH]c(NCCNC(=O)C(c2ccc(F)cc2)N(C)C)n1 (stereo not drawn)	-2.14	-65.1
